# In PubChem BioAssay:
# “And” between values parts separate entries of the source, which are not always exact repeats. Equal values may be shown once. The source made the active and inactive calls.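 Rule for the calls, unless noted: active = inhibition at or above 50% relative to wild type and mutant plate controls; inactive = inhibition below 50%.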
# Columns and labels:
# [1] = inhibitors of TNFa-induced NFkB p65 translocation, primary screen, imaging, HUVEC, MLSMR starter and 10KST1 sets (AID 438;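 active = inhibition above 20% together with a positive visual image hit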;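 note: compound added about 3h40 before a 20 min TNFalpha stimulation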;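 for inhibition: signal is the nuclear over cytoplasmic p65 intensity ratio per well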); conditions: HUVEC TNFa-induced p65 nuclear translocation; cell count: measured here: nuclei count (cytotoxicity indicator), at 2.08 µM; inhibition: at 2 µM, stronger effect = higher value, 0% TNFa-plus-vehicle, 100% no-TNFa wells
# [2] = inhibitors of E-selectin induction by TNFa, primary screen, imaging, HUVEC, immunofluorescence, MLSMR starter and 10KST1 sets (AID 487;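 active = visually confirmed hit in the image check and inhibition above 20%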;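 for inhibition: signal is fraction of cell area covered by stained E-selectin grains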;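 for nuclei count: 100% = median nuclei count of all wells on the same plate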); conditions: HUVEC TNFalpha-induced E-selectin immunofluorescence imaging, at 2 µM; inhibition: stronger effect = higher value; nuclei count: measured here: cell number, toxicity
# [3] = DUSP6 inhibitors restoring Erk phosphorylation by chemical complementation, primary imaging in DUSP6-transfected HeLa (AID 609;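 active = compounds giving at least 50% inhibition in the cell-based MKP-3 phosphatase rescue imaging test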;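 for inhibition: phospho-Erk level distribution per well compared with pooled transfected vehicle control wells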); conditions: HeLa MKP-3 transfected, phospho-Erk imaging KS statistic, at 10 µM, cells stimulated with TPA for 15 min
# [4] = biological target: Dual specificity protein phosphatase 6 (Homo sapiens) (UniProt Q16828); test: as above; conditions: HeLa MKP-3 transfected, phospho-Erk imaging KS statistic; at 10 µM; stronger effect = higher value; cells stimulated with TPA for 15 min
# [5] = biological target: Voltage-gated potassium channel subunit beta-2 (Rattus norvegicus) (UniProt P62483); test: KvBeta enzyme negative modulators, primary screen, biochemical, NADPH fluorescence (AID 622;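 active = fluorescence slope higher than the sample average by over 3 SD, cut at about -0.22 in these data, passing the limit was not always enough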;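 note: slope of raw intensity against log time taken from 70 to 1610 s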); conditions: recombinant KvBeta, 4-cyanobenzaldehyde reduction, at 10 µM, stronger effect = higher value
# [6] = biological target: Voltage-gated potassium channel subunit beta-2 (Rattus norvegicus) (UniProt P62483); test: KvBeta positive modulators, primary screen, biochemical, NADPH fluorescence (AID 623;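 active = NADPH fluorescence slope more negative than the mean of all samples by about 3 SD, 99.7% confidence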;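 note: fluorescence intensity change per second fitted from 20 to 320 s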); conditions: Recombinant KvBeta, NADPH fluorescence decrease slope, 10 min; at 10 µM; stronger effect = lower value
# [7] = biological target: Alpha-2C adrenergic receptor (Homo sapiens) (UniProt P18825); test: modulators of alpha2C/GIRK thallium flux, primary screen, cell-based, HEK293 alpha2C/GIRK1/2 (AID 624;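 active = fluorescence slope after compound addition differing from the mean of all screened samples at 99.7% confidence, in either direction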;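 note: slope of fluorescence ratio to pre-addition baseline per second over 15 to 24 s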); conditions: thallium flux BTC fluorescence, at 10 µM, actives lie on both sides
# [8] = inhibitors of larval lipid processing in zebrafish, primary screen, whole organism, PED6 fluorescence, gall bladder and intestine (AID 686;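 active = a full or partial loss of lipid-probe fluorescence in the fish gall bladder, intestine or both, judged by eye; inactive = no fluorescence loss, or compound toxic to the fish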;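 note: larvae 5 to 7 days old with five fish per well; signal comes from phospholipase A2 cleavage of quenched PED6 carried via bile; overnight exposure to compound and PED6 before scoring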); conditions: Zebrafish larvae PED6 lipid processing, fluorescence scoring; screened at 20 µM (by protocol)
# [9] = inhibitors of Chlamydomonas gravitaxis, primary screen, whole organism, Chlamydomonas reinhardtii, WT vs cilia-less mutant, absorbance, 96-well (AID 463189); conditions: OD600 absorbance, 2 days, at 10 µM, stronger effect = higher value;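 note: 0% = wild type cc124 cells in DMSO and 100% = ciliumless bld1 mutant cells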
# [10] = inhibitors of Sendai virus-induced IRF3 signaling, primary screen, TLR/RLR signaling modifier project, cell-based, Sendai virus stimulus, luciferase, 10K MLSCN set (AID 602276;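 active = inhibition at or above 50% at 10 µM; inactive = inhibition below 50%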;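 note: firefly luciferase from ISG56 promoter only with Renilla not read in this screen; 0% = Sendai virus plus DMSO and 100% = medium plus DMSO without virus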); conditions: HEK293 RL24 IRF3 luciferase reporter, at 10 µM, stronger effect = higher value
# [11] = inhibitors of poly I:C-induced TLR3 signaling, primary screen, cell-based, poly I:C stimulus, luciferase, 10K MLSCN set (AID 602277;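 active = inhibition of the reporter signal at or above 50%; inactive = inhibition below 50%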); conditions: HEK293-TLR3 RL24 IRF3 luciferase reporter, at 10 µM, stronger effect = higher value
# [12] = measured here: cell density z-score
# [13] = measured here: nuclear c-Myc green intensity z-score
# [14] = measured here: nuclear pErk red intensity z-score, stronger effect = higher value
# Chain of Alpha-2C adrenergic receptor (Homo sapiens) (P18825 whole entry, looked up): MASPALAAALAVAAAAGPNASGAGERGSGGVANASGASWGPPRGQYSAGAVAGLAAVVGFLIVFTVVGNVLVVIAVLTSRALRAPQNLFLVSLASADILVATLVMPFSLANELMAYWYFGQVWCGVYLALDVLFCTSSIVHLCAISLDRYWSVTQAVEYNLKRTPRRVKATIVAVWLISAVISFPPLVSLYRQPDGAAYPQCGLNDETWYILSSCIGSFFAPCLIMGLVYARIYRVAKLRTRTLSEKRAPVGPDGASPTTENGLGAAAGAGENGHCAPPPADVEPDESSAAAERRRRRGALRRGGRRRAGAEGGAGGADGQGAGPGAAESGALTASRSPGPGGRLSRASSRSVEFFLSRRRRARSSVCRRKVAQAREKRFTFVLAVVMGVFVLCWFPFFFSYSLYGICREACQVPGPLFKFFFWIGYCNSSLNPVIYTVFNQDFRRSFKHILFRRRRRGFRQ
# Chain of Dual specificity protein phosphatase 6 (Homo sapiens) (Q16828 whole entry, looked up): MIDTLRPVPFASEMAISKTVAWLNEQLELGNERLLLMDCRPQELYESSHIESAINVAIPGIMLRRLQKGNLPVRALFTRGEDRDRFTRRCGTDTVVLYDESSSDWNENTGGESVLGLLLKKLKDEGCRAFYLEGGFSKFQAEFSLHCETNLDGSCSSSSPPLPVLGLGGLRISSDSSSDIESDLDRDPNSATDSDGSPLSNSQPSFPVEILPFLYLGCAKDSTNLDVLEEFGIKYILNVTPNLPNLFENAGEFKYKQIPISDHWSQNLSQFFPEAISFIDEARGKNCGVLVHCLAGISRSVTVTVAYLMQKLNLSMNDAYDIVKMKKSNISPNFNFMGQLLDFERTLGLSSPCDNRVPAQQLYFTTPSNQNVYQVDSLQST
# Chain of Voltage-gated potassium channel subunit beta-2 (Rattus norvegicus) (P62483 whole entry, looked up): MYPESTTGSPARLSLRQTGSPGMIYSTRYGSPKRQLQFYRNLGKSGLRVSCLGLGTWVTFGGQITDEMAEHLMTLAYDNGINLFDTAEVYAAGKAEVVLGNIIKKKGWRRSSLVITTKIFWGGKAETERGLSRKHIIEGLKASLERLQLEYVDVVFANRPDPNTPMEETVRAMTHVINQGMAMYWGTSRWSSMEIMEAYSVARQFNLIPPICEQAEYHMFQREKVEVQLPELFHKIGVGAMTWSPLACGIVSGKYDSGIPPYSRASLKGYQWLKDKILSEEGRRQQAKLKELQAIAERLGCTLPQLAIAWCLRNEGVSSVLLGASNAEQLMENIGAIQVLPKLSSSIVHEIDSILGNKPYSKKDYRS
Compound,cell count [1],inhibition [1],inhibition [2],nuclei count [2] [%],"z-score [3, 12]","z-score [3, 13]","z-score [3, 14]",inhibition [4],fluorescence slope [5],NADPH fluorescence slope [6],slope [7],outcome [8],inhibition [9],inhibition [10],inhibition [11]
CCOC(=O)C1=C(C)NC(C)=C(C(=O)OC)C1c1cccc(Cl)c1Cl (configuration not stated),723,-6.4% (inactive),-52.9% (inactive),142,0.529,-0.8,1.2,25.1% (inactive),-0.431 (inactive),-6.6e-05 (inactive),0.00394 (inactive),inactive,14.9% (inactive) and 24.6% (inactive),3.98% (inactive),6.81% (inactive)
c1ccc(CN2CCN(c3nc(-c4ccccn4)nc4ccccc34)CC2)cc1,275,-1.9% (inactive),-134% (inactive),96.6,0.978,-1.13,-0.507,20.2% (inactive),-0.498 (inactive),4.9e-06 (inactive),0.00604 (inactive),–,130% (active),–,–
Cc1c(C)c2cc(Cl)c(O)c(CN3CCN(C)CC3)c2oc1=O,394,-6.5% (inactive),-104% (inactive),179,-0.305,-0.256,0.789,-10.5% (inactive),-0.121 (inactive),3.5e-05 (inactive),0.00398 (inactive),–,14% (inactive),–,–
CCn1nc(C(=O)O)c(=O)c2cc3c(cc21)OCO3,692,-0.9% (inactive),-72.8% (inactive),125,0.431,0.329,-0.702,1.48% (inactive),-0.476 (inactive),-5.5e-05 (inactive),0.00573 (inactive),inactive,-5.01% (inactive) and 17.9% (inactive),8.87% (inactive),30.3% (inactive)
COc1ccc(C(=O)Nc2nc(N)n(-c3ccccc3)n2)cc1OC,328,11.6% (inactive),8.6% (inactive),154,-1.01,1.47,0.0402,-1.75% (inactive),-0.426 (inactive),-0.000152 (inactive),0.00543 (inactive),–,12.5% (inactive),–,–
CC(C)c1nc2n[nH]c(N)c2c2c1CCC2,359,-3.7% (inactive),-74.3% (inactive),148,0.678,-1.06,0.961,5.26% (inactive),-0.409 (inactive),-0.000125 (inactive),0.007 (inactive),–,2.52% (inactive),–,–
O=C(O)c1cc(=O)c2c(OCC(O)COc3cccc4oc(C(=O)O)cc(=O)c34)cccc2o1,472,-2.9% (inactive),-78.3% (inactive),106,-1.42,1.02,-0.69,5.42% (inactive),-0.505 (inactive),-6.1e-05 (inactive),0.0051 (inactive),inactive,-9.3% (inactive),13.2% (inactive),13.9% (inactive)
O=C(NCCCn1ccnc1)C(Cc1ccccc1)N1C(=O)c2ccccc2C1=O (configuration not stated),340,-6.9% (inactive),-73.9% (inactive),125,0.63,-0.478,-0.334,1.6e-07% (inactive),-0.46 (inactive),-0.000126 (inactive),0.00809 (inactive),–,3.02% (inactive),–,–
CCCC(=O)Nc1ccc(OCC(O)CNC(C)C)c(C(C)=O)c1 (configuration not stated),693,-4.7% (inactive),-70.6% (inactive),120,-1.73,-0.994,0.31,11.3% (inactive),-0.492 (inactive),3e-05 (inactive),0.00505 (inactive),inactive,-6.41% (inactive),8.12% (inactive),27.1% (inactive)
COc1cccc(C2C(C(=O)c3cccs3)=C(O)C(=O)N2c2cc(C)on2)c1 (configuration not stated),316,-1.9% (inactive),-91.3% (inactive),148,-0.295,-1.2,1.95,-7.01% (inactive),-0.427 (inactive),-0.000129 (inactive),0.00539 (inactive),–,-2.3% (inactive),–,–
Cc1ccc2cc(CN(C(=O)c3ccco3)c3ccccc3C)c(=O)[nH]c2c1,334,8.3% (inactive),-73.2% (inactive),116,1.77,-1.81,-0.15,17.5% (inactive),-0.477 (inactive),1.8e-05 (inactive),0.00844 (inactive),–,32.2% (inactive),–,–
CCCCc1cc(=O)oc2c(CN(C)C)c(O)c(Cl)cc12,409,-5.1% (inactive),-156% (inactive),164,-0.211,-0.0215,0.835,-5.26% (inactive),-0.163 (inactive),2.2e-05 (inactive),0.0046 (inactive),–,0.735% (inactive),–,–
CC(C)Cc1nc2n[nH]c(N)c2c2c1CCC2,325,-3.7% (inactive),-87.6% (inactive),149,0.414,-0.778,-0.647,-1.75% (inactive),-0.43 (inactive),-8.3e-05 (inactive),0.0075 (inactive),–,8.43% (inactive),–,–
C=C1C2(C(=O)Nc3nccs3)CCC(C2)C1(C)C (configuration not stated),357,-0.5% (inactive),-34.7% (inactive),138,-1.77,1.86,0.223,-3.5% (inactive),-0.4 (inactive),-0.000131 (inactive),0.00676 (inactive),–,0.99% (inactive),–,–
O=C(O)CCCCCN1C(=O)CCC1=O,376,-5.6% (inactive),-216% (inactive),154,-0.0667,-0.815,0.641,5.26% (inactive),-0.456 (inactive),-0.000125 (inactive),0.0074 (inactive),–,7.42% (inactive),–,–
COc1ccc(C2C=C(c3ccc(Cl)cc3)Nc3nc(NC(C)=O)nn32)cc1 (configuration not stated),325,1.9% (inactive),-27.6% (inactive),159,-0.557,0.239,0.747,-8.76% (inactive),-0.144 (inactive),4.9e-05 (inactive),0.00461 (inactive),–,7.51% (inactive),–,–
COC(=O)C1=C(C)N=C2SC(C)C(=O)N2C1/C=C/c1ccccc1OC (configuration not stated),366,3.2% (inactive),-74.7% (inactive),143,-1.74,0.498,0.497,-1.75% (inactive),-0.423 (inactive),-0.00012 (inactive),0.00673 (inactive),–,-14.7% (inactive),–,–
COc1cc(C2C(C(=O)c3cccs3)=C(O)C(=O)N2c2cc(C)on2)ccc1O (configuration not stated),340,4.6% (inactive),-93.3% (inactive),155,0.402,-0.247,-0.385,-10.5% (inactive),-0.43 (inactive),-0.000162 (inactive),0.00517 (inactive),–,-10.7% (inactive),–,–
CC12CCC(C(=O)N(CCC#N)CCC#N)(CC1=O)C2(C)C (configuration not stated),311,21.3% (inactive),-9% (inactive),92.1,-0.914,1.07,1.43,-12.3% (inactive),-0.505 (inactive),-9.3e-05 (inactive),0.00706 (inactive),–,20.6% (inactive),–,–
CCC(=O)O[C@@H]1CC(=O)O[C@H](C)CC=CC=C[C@@H](O)[C@H](C)C[C@H](CC=O)[C@H](O[C@H]2O[C@H](C)[C@@H](O[C@H]3C[C@@](C)(O)[C@@H](OC(=O)CC)[C@H](C)O3)[C@H](N(C)C)[C@H]2O)[C@H]1OC,725,-0.7% (inactive),-105% (inactive),120,-0.528,-0.404,-1.92,11.3% (inactive),-0.525 (inactive),-4.8e-05 (inactive),0.00447 (inactive),inactive,66.6% (active),-13.3% (inactive),-27.4% (inactive)
COc1ccc(NCc2cc3ccccc3[nH]c2=O)cc1,254,-8.8% (inactive),-69.8% (inactive),90,-0.199,-0.583,0.127,-12.3% (inactive),-0.408 (inactive),-3.2e-05 (inactive),0.00788 (inactive),–,7.35% (inactive),–,–
COC(=O)C1=C(C)N=C2SC(C)C(=O)N2C1c1cccs1 (configuration not stated),366,3.7% (inactive),-39.6% (inactive),142,1.89,-0.39,-0.931,22.8% (inactive),-0.426 (inactive),-0.000101 (inactive),0.00597 (inactive),–,14.7% (inactive),–,–
COc1cccc(-c2nc(NCCN3CCOCC3)c3ccccc3n2)c1O,355,-7.9% (inactive),21.8% (inactive),164,-0.211,-0.437,-0.66,21% (inactive),-0.395 (inactive),-0.00024 (inactive),0.00346 (inactive),–,95% (active),–,–
C=CCOc1nc(-c2ccncc2)nc2ccccc12,345,4.5% (inactive),-73.4% (inactive),130,0.583,-0.0101,-0.88,16.1% (inactive),-0.491 (inactive),-3.3e-05 (inactive),0.00589 (inactive),–,79.7% (active),–,–
CCN(CC)CCCN1C(=O)C(=O)/C(=C(/O)c2ccc(Cl)cc2)C1c1ccccn1 (configuration not stated),355,3.2% (inactive),-70.8% (inactive),81.9,-2.05,-1.03,0.528,-15.8% (inactive),-0.442 (inactive),-0.000153 (inactive),0.00491 (inactive),–,24.6% (inactive),–,–
Cc1ccc(N(Cc2cc3ccccc3[nH]c2=O)C(=O)c2ccco2)c(C)c1,332,-14.8% (inactive),-162% (inactive),173,0.558,-1.26,0.6,-14% (inactive),-0.459 (inactive),-0.000111 (inactive),0.00671 (inactive),–,12% (inactive),–,–
